Results from PubChem BioAssay AID1159580 (chemical genetic matrix, 2015).
Hit rate of the full screen: of about 5,500 compounds, about 2,000 (36%) were called active. Another 18% or so got no clear call; they are omitted. Rule as the data show it: active = normalized growth mostly below about 0.91 (no sharp cut-off); inconclusive = no clear call, values can overlap the other calls; inactive = mostly above about 0.92. Some of the results follow.

Assay: chemical genetic growth profiling, strain panel (AID 1159580);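 also: tested at 20 µM; growth read once vehicle control cultures reached saturation at 30 °C; 1 = growth at the plate median or of vehicle wells; lower values mean less growth of the strain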
Settings: S. cerevisiae deletion strains, growth OD
[1] = locus YAL013W, strain DEP1, stronger effect = lower value
[2] = locus YBR229C, strain ROT2, stronger effect = lower value
[3] = locus YCL061C, strain MRC1, stronger effect = lower value
[4] = locus YDL101C, strain DUN1, stronger effect = lower value
[5] = locus YDR150W, strain NUM1, stronger effect = lower value
[6] = locus YEL061C, strain CIN8, stronger effect = lower value
[7] = locus YGR078C, strain PAC10, stronger effect = lower value
[8] = locus YGR229C, strain SMI1, stronger effect = lower value
[9] = locus YHR030C, strain SLT2, stronger effect = lower value
[10] = locus YHR087W, strain rtc3, stronger effect = lower value
[11] = locus YJR043C, strain POL32, stronger effect = lower value
[12] = locus YJR075W, strain HOC1, stronger effect = lower value
[13] = locus YLR039C, strain RIC1, stronger effect = lower value
[14] = locus YLR058C, strain SHM2 (second series), stronger effect = lower value
[15] = locus YLR085C, strain ARP6, stronger effect = lower value
[16] = locus YLR262C, strain YPT6, stronger effect = lower value
[17] = locus YML094W, strain GIM5, stronger effect = lower value
[18] = locus YMR219W, strain ESC1, stronger effect = lower value
[19] = locus YMR263W, strain SAP30, stronger effect = lower value
[20] = locus YNL153C, strain GIM3, stronger effect = lower value
[21] = locus YNL298W, strain CLA4 (second series), stronger effect = lower value
[22] = locus YNL322C, strain KRE1, stronger effect = lower value
[23] = locus YNR030W, strain Alg12, stronger effect = lower value
[24] = locus YOL006C, strain TOP1, stronger effect = lower value
[25] = locus YPL055C, strain LGE1, stronger effect = lower value
[26] = locus YPL241C, strain CIN2, stronger effect = lower value
[27] = locus YPR135W, strain CTF4, stronger effect = lower value

Measured: normalized growth

COC(=O)c1ccc(C#Cc2ccccc2)o1
active: [1] 0.9 | [2] 0.884 | [3] 0.771 | [4] 0.846 | locus YDL134C, strain PPH21, stronger effect = lower value 0.589 | [6] 0.713 | [7] 0.89 | [9] 0.323 | [10] 0.902 | locus YJL187C, strain SWE1, stronger effect = lower value 0.913 | [11] 0.822 | [12] 0.875 | locus YKL190W, strain CNB1, stronger effect = lower value 0.731 | [13] 0.55 | [15] 0.325 | [16] 0.584 | [17] 0.787 | [18] 0.88 | [19] 0.904 | [20] 0.815 | [21] 0.654 | [23] 0.793 | [24] 0.349 | [25] 0.767 | [26] 0.678 | [27] 0.457
inactive: [5] 0.834 | [8] 0.961 | [14] 0.992 | locus YNL128W, strain TEP1, stronger effect = lower value 0.927 | [22] 0.972

CN(C)/C=C/C(=O)c1ccc(C#Cc2ccccc2)cc1
inactive: locus YAR019C, strain CDC15, stronger effect = lower value 0.982 | locus YBL105C, strain PKC1, stronger effect = lower value 0.986 | locus YBR135W, strain CKS1, stronger effect = lower value 0.967 | locus YBR136W, strain MEC1, stronger effect = lower value 0.984 | locus YBR160W, strain CDC28, stronger effect = lower value 0.97 | locus YDL017W, strain CDC7, stronger effect = lower value 0.977 | locus YDL028C, strain MPS1, stronger effect = lower value 0.98 | [4] 0.982 | locus YDL108W, strain KIN28, stronger effect = lower value 0.986 | locus YDL132W, strain cdc53, stronger effect = lower value 0.968 | locus YDL214C, strain PRR2, stronger effect = lower value 0.987 | locus YDR052C, strain DBF4, stronger effect = lower value 0.974 | locus YDR054C, strain cdc34, stronger effect = lower value 0.975 | locus YDR226W, strain ADK1, stronger effect = lower value 0.972 | locus YDR477W, strain SNF1, stronger effect = lower value 0.958 | locus YER123W, strain YCK3, stronger effect = lower value 0.955 | locus YER133W, strain GLC7, stronger effect = lower value 0.981 | locus YFL009W, strain cdc4, stronger effect = lower value 0.965 | locus YFL029C, strain CAK1, stronger effect = lower value 0.976 | locus YFR003C, strain YPI1, stronger effect = lower value 0.993 | locus YFR019W, strain FAB1, stronger effect = lower value 0.981 | locus YFR028C, strain CDC14, stronger effect = lower value 0.98 | locus YGR040W, strain KSS1, stronger effect = lower value 0.967 | locus YGR052W, strain FMP48, stronger effect = lower value 1.08 | locus YGR092W, strain DBF2, stronger effect = lower value 1.01 | [9] 0.874 | locus YHR079C, strain IRE1, stronger effect = lower value 0.99 | locus YHR082C, strain KSP1, stronger effect = lower value 1.05 | locus YHR205W, strain SCH9, stronger effect = lower value 0.987 | locus YIL147C, strain SLN1, stronger effect = lower value 0.982 | locus YJL095W, strain BCK1, stronger effect = lower value 0.935 | locus YJL128C, strain PBS2, stronger effect = lower value 0.953 | locus YJL157C, strain FAR1, stronger effect = lower value 0.989 | locus YJR016C, strain ILV3, stronger effect = lower value 0.974 | locus YJR066W, strain TOR1 (second series), stronger effect = lower value 0.934 | locus YJR066W, strain TOR1, stronger effect = lower value 0.94 | locus YKL048C, strain ELM1, stronger effect = lower value 0.979 | locus YKL067W, strain YNK1, stronger effect = lower value 0.974 | locus YKL101W, strain HSL1, stronger effect = lower value 0.986 | locus YKL193C, strain SDS22, stronger effect = lower value 0.976 | locus YKL203C, strain TOR2, stronger effect = lower value 1 | locus YLR113W, strain HOG1, stronger effect = lower value 0.972 | locus YLR133W, strain CKI1, stronger effect = lower value 0.987 | locus YLR403W, strain SFP1, stronger effect = lower value 0.97 | locus YML070W, strain DAK1, stronger effect = lower value 0.967 | locus YMR001C, strain CDC5, stronger effect = lower value 0.984 | locus YMR205C, strain PFK2 (second series), stronger effect = lower value 0.994 | locus YMR277W, strain FCP1, stronger effect = lower value 0.973 | locus YNL006W, strain LST8, stronger effect = lower value 0.962 | locus YNL020C, strain ARK1, stronger effect = lower value 0.992 | locus YNL161W, strain CBK1, stronger effect = lower value 0.965 | locus YNL183C, strain NPR1, stronger effect = lower value 0.939 | locus YNL207W, strain RIO2, stronger effect = lower value 0.985 | locus YNL222W, strain SSU72, stronger effect = lower value 0.972 | locus YNL307C, strain MCK1 (second series), stronger effect = lower value 0.994 | locus YOL078W, strain AVO1, stronger effect = lower value 0.98 | locus YOL136C, strain PFK27, stronger effect = lower value 0.976 | locus YOR061W, strain CKA2, stronger effect = lower value 0.979 | locus YOR119C, strain RIO1, stronger effect = lower value 1.04 | locus YOR231W, strain MKK1, stronger effect = lower value 0.931 | locus YOR329C, strain SCD5, stronger effect = lower value 0.98 | locus YPL031C, strain PHO85, stronger effect = lower value 0.968 | locus YPL153C, strain RAD53, stronger effect = lower value 0.939 | locus YPL204W, strain HRR25, stronger effect = lower value 0.94 | locus YPL209C, strain IPL1, stronger effect = lower value 0.981 | locus YPL256C, strain CLN2, stronger effect = lower value 0.98 | locus YPR025C, strain CCL1, stronger effect = lower value 0.977 | locus YPR106W, strain ISR1, stronger effect = lower value 0.985 | locus YPR111W, strain DBF20, stronger effect = lower value 0.97 | strain NNK1, stronger effect = lower value 0.982 | strain TSCII, stronger effect = lower value 0.969

COC(=O)c1ccc(S(=O)(=O)NCc2ccccc2)n1C
inactive: [1] 1.01 | [2] 1.03 | [3] 1.02 | [4] 1.02 | [5] 1.03 | [6] 1.06 | [7] 1.02 | [8] 1.02 | [9] 1.09 | [10] 0.995 | [11] 1.06 | [12] 1.05 | [13] 1.02 | [14] 1.03 | [15] 1.04 | [16] 1.08 | [17] 1.01 | [18] 1.01 | [19] 1.01 | locus YMR307W, strain GAS1, stronger effect = lower value 1.1 | [20] 1.05 | [21] 1.03 | [22] 1.01 | [23] 1.04 | [24] 1.07 | [25] 0.991 | [26] 1.01 | [27] 1.15
